11 compounds from PubChem BioAssay (EPA / NIEHS) can be followed below.

Several values for one entry are separate records, joined by “and”; a condition that tells them apart may be missing. Identical values can stand only once. Records with an inconclusive call do not appear. Where a structure was tested more than once in an assay, its records may differ in their call. Activity calls are given as the source filed them. Rule for the calls, unless noted: active = hit-call score of the fitted dose curve at least 0.9, where 1 is the maximum; inactive = score below 0.9.

Read-out in experiment [1]: E-selectin (Homo sapiens) (UniProt P16581)
As to the kind of experiment: BSK_IMphg_ESelectin: BioMAP Diversity Plus: IMphg Assay for Eselectin Biomarker Activity (AID 2284291). The settings on record: primary human endothelial cells with macrophages. The procedure, abridged:
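Analysed against DMSO baseline in the positive fitting direction, this endpoint is an ELISA read of E-selectin. It comes from human venular endothelial cells co-cultured with macrophages, sampled 24 h post-dose.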

Experiment [2] can be described thus: BSK_IMphg_SRB: Viability Assessment in the BioMAP Diversity Plus: IMphg Assay (AID 2284292).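 Note: measured one day after compound addition.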 The following applies: primary human endothelial cells with macrophages. The procedure, abridged:
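SRB viability endpoint: cultures of human endothelial cells plus macrophages fixed with 10% TCA, stained with 0.1% SRB, read at 560 nm 24 h post-dosing. Only gain-of-signal fitted, relative to DMSO.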

Read-out in experiment [3]: Macrophage colony-stimulating factor (MCSF), CSF1 (gene 1435)
As to the kind of experiment: BSK_IMphg_MCSF: BioMAP Diversity Plus: IMphg Assay for Macrophage colony-stimulating factor (MCSF) Biomarker Activity (AID 2284293). The settings on record: primary human endothelial cells with macrophages. A digest of the protocol:
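M-CSF was measured by ELISA in human venular endothelial cell/macrophage co-cultures dosed for 24 hours. Sulforhodamine B staining of parallel cultures assessed cytotoxicity; data fitted against DMSO baseline.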

Read-out in experiment [4]: Interleukin-10 (IL10), IL10 (gene 3586)
As to the kind of experiment: BSK_IMphg_IL10: BioMAP Diversity Plus: IMphg Assay for Interleukin-10 (IL10) Biomarker Activity (AID 2284294). The following applies: primary human endothelial cells with macrophages. The procedure, abridged: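 IL-10 read by ELISA after 24 h chemical exposure of primary human venular endothelial cell/macrophage cocultures, with DMSO as baseline. Parallel SRB staining (560 nm) gauged overt cytotoxicity.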

Experiment [5] is described as follows: BSK_IMphg_SRB.Mphg: Macrophage Viability Assessment in the BioMAP Diversity Plus: IMphg Assay (AID 2284295). The following applies: primary human endothelial cells with macrophages. A digest of the protocol: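 Cytotoxicity read-out: parallel cultures fixed with 10% TCA, stained with 0.1% sulforhodamine B, read at 560 nm. System combines venular endothelium and macrophages; sampled 24 h post-dosing, fitted positively relative to DMSO control.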

Read-out in experiment [6]: Thrombomodulin, THBD (gene 7056)
As to the kind of experiment: BSK_LPS_Thrombomodulin: BioMAP Diversity Plus: LPS Assay for Thrombomodulin Biomarker Activity (AID 2284296). The following applies: primary human HUVEC with PBMC. The procedure, abridged: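 Thrombomodulin on the surface of LPS-activated endothelial/PBMC co-cultures was quantified by ELISA at 24 hours post-dosing, with DMSO as baseline. Parallel SRB total-protein staining flagged overt cytotoxicity.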

Read-out in experiment [7]: CD69, CD69 (gene 969)
Description: BSK_LPS_CD69: BioMAP Diversity Plus: LPS Assay for CD69 Biomarker Activity (AID 2284303). The settings on record: primary human HUVEC with PBMC. A digest of the protocol:
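CD69 surface levels were read by ELISA after 24 h chemical treatment of an LPS-stimulated HUVEC plus PBMC co-culture; positive-direction fit against DMSO vehicle.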

Experiment [8] in a line: CCTE_Mundy_HCI_iCellGluta_NOG_NeuriteLength: CCTE's Neurite Outgrowth Assay in iCellGluta cells for Neurite Length, Mundy Lab (AID 2284318; active = hit-call score of the fitted dose curve at least 0.9, where 1 is the maximum). A digest of the protocol:
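Automated high-content imaging of betaIII-tubulin (Alexa Fluor-488) and Hoechst-stained cells gave neurite length, normalized to the DMSO baseline.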

Read-out in experiment [9]: Interleukin-1 alpha (IL1a), IL1A (gene 3552)
Description: BSK_IMphg_IL1a: BioMAP Diversity Plus: IMphg Assay for Interleukin-1 alpha (IL1a) Biomarker Activity (AID 2284290). The settings on record: primary human endothelial cells with macrophages. A digest of the protocol:
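IL-1α is quantified by ELISA at 24 h in the endothelial/macrophage IMphg co-culture, with gain of signal fitted relative to DMSO. Parallel SRB total-protein staining flags overt toxicity.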

Chain of E-selectin (Homo sapiens) (P16581 whole entry, looked up): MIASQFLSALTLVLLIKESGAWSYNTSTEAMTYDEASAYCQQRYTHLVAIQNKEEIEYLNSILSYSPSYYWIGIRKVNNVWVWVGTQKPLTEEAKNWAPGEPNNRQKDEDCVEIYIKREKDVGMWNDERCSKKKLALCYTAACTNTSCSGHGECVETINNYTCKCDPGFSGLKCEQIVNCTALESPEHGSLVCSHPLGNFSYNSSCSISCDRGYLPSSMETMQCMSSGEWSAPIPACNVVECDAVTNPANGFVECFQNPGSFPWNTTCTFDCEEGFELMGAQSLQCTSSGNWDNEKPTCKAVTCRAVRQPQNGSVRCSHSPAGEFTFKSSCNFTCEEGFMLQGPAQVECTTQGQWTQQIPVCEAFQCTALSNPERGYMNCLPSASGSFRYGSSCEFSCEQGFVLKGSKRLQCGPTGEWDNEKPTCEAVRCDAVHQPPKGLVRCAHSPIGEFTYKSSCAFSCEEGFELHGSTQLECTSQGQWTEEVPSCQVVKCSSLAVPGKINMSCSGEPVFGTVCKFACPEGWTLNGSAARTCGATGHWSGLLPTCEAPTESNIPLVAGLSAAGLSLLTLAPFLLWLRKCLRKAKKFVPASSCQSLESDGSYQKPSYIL

As usually defined, the AC50 is the midpoint of the concentration-response curve, whichever way the signal moves. For `CCN(CCO)S(=O)(=O)C(F)(F)C(F)(F)C(F)(F)C(F)(F)C(F)(F)C(F)(F)C(F)(F)C(F)(F)F`, the AC50 in experiment [1] was 5.54 µM (active) and 6.2 µM (active); in experiment [2], 30 µM (active); in [5] it was 44.2 µM (active); in experiment [6] it was 16.6 µM (active) and 13.5 µM (active); in [7], 8.1 µM (active) and 7.79 µM (active). In addition, the outcome in [3], in experiment [4], in experiment [5] and in experiment [8] was inactive.

As to `FC(F)(F)C(F)(F)C(F)(F)CC1CO1` (configuration not stated), the outcome in experiment [1], in experiment [2], in [3], in [4], in experiment [5] and in experiment [6] was inactive. Also, the outcome in experiment [7] was inactive.

With `CCOC(=O)CC(=O)C(F)(F)C(F)(F)F`, the outcome in experiment [9], in experiment [1], in experiment [2], in [3], in experiment [4] and in experiment [5] was inactive. For the same compound, the outcome in [6] and in [7] was inactive.

Take `O=S(=O)(O)CCC(F)(F)C(F)(F)C(F)(F)C(F)(F)F`: the result in [1], in experiment [2], in experiment [3], in [4], in [5] and in experiment [6] was inactive. For the same compound, the result in experiment [7] was inactive.

For `C=CC(=O)OCC(F)(F)C(F)(F)C(F)(F)COC(=O)C=C`, the AC50 in experiment [1] is 40 µM (active) and 33.5 µM (active); in experiment [2], 43.8 µM (active); in [4], 38.3 µM (active) and 41.1 µM (active); in experiment [5], 39.4 µM (active); in [6], 8.08 µM (active) and 7.99 µM (active); in [7] it was 15.9 µM (active) and 10.5 µM (active). The outcome in [2], in [3] and in experiment [5] was inactive.

As for `OCC(F)(F)C(F)(F)C(F)(F)C(F)(F)C(F)(F)C(F)(F)CO`, the result in [9], in experiment [1], in experiment [2], in [3], in experiment [5] and in [6] was inactive. For the same compound, in [7], the outcome was inactive. Also, in [4], the AC50 was 3.34 µM (active) and 5.58 µM (active).

As for `CN(C(=O)C(F)(F)C(F)(F)C(F)(F)F)[Si](C)(C)C`, the outcome in experiment [1], in [2], in [3], in experiment [4], in experiment [5] and in [6] was inactive. For the same compound, the result in experiment [7] was inactive.

For `O=C(O)C(F)(F)C(F)(F)C(F)(F)OC(F)(F)F`, the result in experiment [9], in [1], in [2], in [3], in [4] and in [5] was inactive. In addition, the outcome in experiment [6], in experiment [7] and in [8] was inactive.

For `OCC(F)(F)C(F)(F)C(F)(F)C(F)(F)C(F)(F)C(F)(F)C(F)(F)C(F)(F)CO`, the AC50 in [1] was 51.5 µM (active) and 36.1 µM (active); in [2], 52.9 µM (active) and 54 µM (active); in experiment [3] it was 39.7 µM (active); in experiment [4], 21.5 µM (active) and 42.7 µM (active); in experiment [5] it was 46 µM (active) and 39.8 µM (active). Also, the outcome in experiment [3], in experiment [6] and in [7] was inactive.

Regarding `O=C(O)C(F)(F)OC(F)(F)C(F)(F)OC(F)(F)C(F)(F)OC(F)(F)F`, the outcome in [1], in [2], in experiment [3], in experiment [4], in [5] and in [6] was inactive. In experiment [7], the result was inactive.

Consider `O=C(Cl)C(F)(F)C(F)(F)C(F)(F)C(F)(F)C(F)(F)C(F)(F)F`, for which the outcome in experiment [1], in experiment [2], in experiment [3], in experiment [4], in experiment [5] and in experiment [6] was inactive. Further, the result in experiment [7] was inactive. Besides, the AC50 in experiment [4] is 7.98 µM (active) and 7.26 µM (active).
